From PubChem BioAssay
Compounds with a hit are over-represented: about 0.58% of the library has one in this group of screens.
CatB mix inh – inhibitors of human cathepsin B in compound mixtures | Purified cathepsin B, AMC dipeptide fluorescence | 0.06% of 62,000 active | inhibition, %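 (ten-compound pools at 5 µM per compound and 50 µM total)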; in the data active = inhibition above about 22%, passing the limit was not always enough; inconclusive = no clear call, values can overlap the other calls;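 note: 0% = enzyme without compound and 100% = no enzyme blank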
CatL inh – blocks human cathepsin L protease activity; purified cathepsin L, fluorogenic substrate, fluorescence; 0.17% of 58,000 active; inhibition, %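 (tested at 10 µM)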; P07711; in the data active = inhibition above about 45%;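 note: 0% = enzyme with no compound and 100% = no enzyme blank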
CatG inh – cathepsin G (human) inhibition; purified enzyme, AMC-tetrapeptide fluorescence, pooled mixtures; inhibition, % at 5 µM (by protocol); 0.2% of 62,000 active;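 active = inhibition above 20% in each of the two mixture wells holding the compound; inactive = inhibition of 20% or less in either well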;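 note: 0% = enzyme control without mixture and 100% = blank lacking enzyme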
CatB block – blocks human cathepsin B protease activity. P07858. purified cathepsin B, fluorogenic substrate, fluorescence. inhibition, %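 (tested at 10 µM)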. 0.1% of 63,000 active. AID 453; in the data active = inhibition above about 21%;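 note: 0% = enzyme with no compound and 100% = no enzyme blank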
C1s block – blocks human complement C1s protease activity | purified C1s, fluorogenic AMC substrate, pooled mixtures | mean inhibition % of two 10-compound mixtures (hits give high values), % at 5 µM (by protocol) | 0.16% of 62,000 active | AID 538;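 active = inhibition above 20% in each of the two 10-compound mixture wells holding the compound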;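 note: 0% = enzyme wells lacking compound mixture and 100% = no-enzyme blank wells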
Target sequence (P09871 16-437 limits assumed): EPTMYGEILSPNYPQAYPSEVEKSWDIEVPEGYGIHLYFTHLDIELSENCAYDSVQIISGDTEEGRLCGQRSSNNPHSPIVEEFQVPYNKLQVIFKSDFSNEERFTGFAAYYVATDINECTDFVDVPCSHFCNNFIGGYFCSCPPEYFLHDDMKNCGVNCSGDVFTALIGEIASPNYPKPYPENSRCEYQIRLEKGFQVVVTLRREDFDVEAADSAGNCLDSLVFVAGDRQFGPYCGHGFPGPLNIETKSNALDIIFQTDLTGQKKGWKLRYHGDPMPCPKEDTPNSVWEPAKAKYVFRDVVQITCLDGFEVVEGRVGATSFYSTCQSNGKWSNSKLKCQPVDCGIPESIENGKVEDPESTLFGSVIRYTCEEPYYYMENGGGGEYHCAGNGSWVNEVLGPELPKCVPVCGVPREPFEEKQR
Target sequence (P09871 438-688 limits assumed): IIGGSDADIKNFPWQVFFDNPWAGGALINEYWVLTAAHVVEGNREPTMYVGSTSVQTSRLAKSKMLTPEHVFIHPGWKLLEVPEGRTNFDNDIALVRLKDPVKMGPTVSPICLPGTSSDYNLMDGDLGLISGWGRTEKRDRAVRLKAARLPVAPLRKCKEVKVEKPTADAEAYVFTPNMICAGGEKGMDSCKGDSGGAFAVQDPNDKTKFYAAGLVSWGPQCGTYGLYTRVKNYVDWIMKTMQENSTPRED
CatS block – human cathepsin S inhibition. P25774. recombinant cathepsin S, AMC dipeptide fluorescence, pooled mixtures. inhibition, %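 (tested at 5 µM per compound within 10-compound mixtures)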. 0.06% of 62,000 active; in the data active = inhibition above about 32%, passing the limit was not always enough; inconclusive = no clear call, values can overlap the other calls;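 note: 0% = enzyme without compound and 100% = blank without enzyme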
An asterisk follows results filed as active; u = inconclusive; x = no result shown.

SMILES | CatB mix inh | CatL inh | CatG inh | CatB block | C1s block | CatS block
CCc1cc(=O)oc2cc(C)cc(OC(=O)c3ccco3)c12 | 0 | 10 | 18 | -7 | 38* | -4
O=C(CSc1nnc(-c2csc3c2CCCC3)o1)Nc1ccccc1 | -1 | x | 8 | -1 | 5 | -1
COC(=O)c1ccc(CSc2ccc3nnc(-c4ccc(OC)c(OC)c4)n3n2)o1 | -1 | 2 | -13 | -1 | -26 | -4
Cc1cc(=O)[nH]c(SCC(=O)c2ccc(C(C)C)cc2)n1 | 0 | 23 | 11 | -3 | 57* | 5
COc1ccc(C(=O)n2nnc3ccccc32)cc1Br | 8 | -3 | 20 | 5 | 67* | -5
CC(C)N(C(=O)CSc1nnc(CN2CCCCCC2=O)n1-c1ccccn1)C(C)C | 4 | -5 | 10 | -1 | 15 | -5
CCOC(=O)Cn1c(-c2nonc2NC(=O)c2ccccc2F)nc2ccccc21 | 0 | -14 | 6 | 2 | 8 | -4
Cc1nc2c(c(=O)n1CC1CCCO1)c1nc3ccccc3nc1n2Cc1ccc2c(c1)OCO2 (configuration not stated) | x | -1 | x | 7 | x | x
CN(C(=O)c1ccc(NC(=O)c2cnccn2)cc1)C1CCCCC1 | 1 | 7 | -2 | 2 | 0 | 11
NC(=O)C1(N2CCCCC2)CCN(C(=O)Nc2ccccc2C(F)(F)F)CC1 | 4 | 3 | 37 | 5 | 25* | -11
COc1ccc(C2C(C#N)=C(/N=C/N3CCN(C)CC3)OC3=C2C(=O)CC(C)(C)C3)cc1OC (configuration not stated) | 1 | 20 | 8 | 4 | -16 | 2
COc1ccc(Cl)c(Cn2c(NCc3ccccn3)nc3c2c(=O)n(C)c(=O)n3C)c1 | -1 | -1 | 1 | -2 | -10 | 22
N#Cc1c(N)sc(=S)c2c1CCN(Cc1ccccc1)C2 | 36 | 47* | -2 | 80* | -40 | 75*
Nc1nonc1-c1noc(CCCOc2ccc(Cl)cc2Cl)n1 | 2 | -5 | 9 | 1 | 11 | -8
CCC(=O)Nc1cccc(-c2nc3ccccc3c(=O)o2)c1 | 4 | 1 | 59* | 1 | 37* | -1
O=C(NCCN1CCOCC1)c1noc2c1CCc1ccccc1-2 | 4 | 10 | 90* | 1 | 20 | 30
CC(=O)Nc1c(C(=O)C2CC2)oc2ccccc12 | 34 | 5 | 9 | 7 | -15 | 16
Cc1cc(Nc2nc3c(c(=O)n(C)c(=O)n3C)n2C)n(-c2ccccc2)n1 | 1 | 19 | 5 | 5 | 1 | -5
Nc1cc(OC(=O)c2cccs2)nn1S(=O)(=O)c1ccc(F)cc1 | 55* | -3 | 18 | 56* | 17 | -2
O=C(Cc1ccc(-c2ccccc2)cc1)NCCN1CCOCC1 | 4 | -18 | 10 | 1 | 24* | 0
CN1CC2(Cc3c1ccc1ccccc31)C(=O)OC(C)(C)OC2=O | -6 | -4 | 42* | 0 | -36 | -7
CCN(CC)c1ccc2cc(C(=O)Nc3ccc(-n4cnnn4)c(OC)c3)c(=O)oc2c1 | 3 | -25 | 22 | -6 | -5 | 9
O=C(Nc1ccc(OC(=O)c2ccco2)cc1)c1ccco1 | 2 | 3 | 0 | 3 | 30 | 12
COc1ccccc1-c1cc(C(=O)Nc2cccnc2)no1 | -3 | -2 | 34* | 0 | 3 | -5
CC(=O)Nc1c(C(=O)c2ccccc2)oc2ccccc12 | 6 | 104* | -5 | -2 | -6 | u
SMILES | CatB mix inh | CatL inh | CatG inh | CatB block | C1s block | CatS block
COc1ccc(C(=O)n2nc(-c3ccco3)nc2SC)cc1OC | 3 | x | 40* | 7 | 70* | -2
CCc1ccccc1N(C(=O)c1cccs1)C1C=CS(=O)(=O)C1 (configuration not stated) | 3 | 7 | 15 | 7 | 60* | 11
CCOc1ccc(NS(=O)(=O)c2ccc(NS(C)(=O)=O)cc2)cc1 | 4 | 76* | 6 | 2 | -8 | -7
COc1ccc(OC)c(-c2cc(C(=O)Nc3c(C)nn(Cc4ccccc4)c3C)no2)c1 | 0 | 3 | 50* | 2 | -18 | 19
CC(=O)NC(=O)NC1CSCC1OC(C)=O (configuration not stated) | 8 | 13 | 14 | -2 | 58* | 16
O=C(c1ccc2c(c1)OCO2)n1nnc2ccccc21 | 5 | 18 | 89* | 6 | 86* | 8
Cc1nc(CNS(=O)(=O)c2cc(C)c(C)cc2C)cs1 | 7 | 9 | 7 | 3 | 57* | 26
COc1ccc(-c2nnc(NC(=O)c3ccc(S(=O)(=O)N4COCC4(C)C)cc3)o2)cc1 | -1 | 18 | 1 | 4 | 12 | 10
O=CN(Cc1ccco1)C1(C(=O)NC2CCCCC2)CCCCC1 | 5 | -12 | 1 | -2 | 0 | 15
CC1CCN(c2nc3c(c(=O)[nH]c(=O)n3C)n2CCSc2ncccn2)CC1 | 4 | 11 | 8 | 2 | 15 | 7
O=C(CCS(=O)(=O)c1cccc2nonc12)N1CCN(c2ccc(F)cc2)CC1 | 1 | -4 | -1 | 4 | -12 | -4
Cc1noc(C)c1COC(=O)c1ccccc1NC(=O)Cc1ccccc1 | 5 | -5 | 30 | 2 | 35* | 6
Cc1ccsc1/C=c1\sc2ncnn2c1=O | 5 | -8 | 43* | 2 | 11 | -7
CCOc1ccc(NS(=O)(=O)c2ccc(OCC(=O)N3CCCC3)cc2)cc1 | 3 | 5 | 11 | 2 | -9 | 0
COc1ccccc1S(=O)(=O)Cc1ccc(C(=O)NCCN2CCCCCC2)o1 | 5 | 50* | 3 | 2 | -10 | -2
CCn1c(C)nc2cc(C(=O)n3cc(C(=O)c4cc(F)ccc4O)cn3)ccc21 | 2 | 24 | 20 | 6 | 25* | 0
COc1ccc(Cl)cc1NC(=O)C1CSC(c2ccncc2)=N1 (configuration not stated) | 2 | -1 | -1 | 2 | 2 | 0
CN/C=C1\C(=O)C(C)(C)Oc2ccc3ccc(=O)oc3c21 | 5 | 12 | 10 | 5 | 23* | 1
O=C(CN(c1ccc(F)cc1)S(=O)(=O)c1ccc2c(c1)OCCO2)NCc1ccccn1 | -3 | -7 | 35 | -2 | 5 | 11
O=C(CCCC(=O)N(CC(=O)NC1CCCC1)Cc1ccc2c(c1)OCO2)Nc1ccccn1 | -1 | 16 | 1 | 2 | -1 | 0
N#Cc1nc(N2CCOCC2)nc(N2CCOCC2)n1 | 8 | 67* | 10 | 9 | 17 | 32*
Cc1cc(C)n(Cc2cc(C)c(Cn3nc(C)cc3C)cc2C)n1 | 3 | 19 | 7 | 5 | -33 | -5
CCOc1ccccc1CN(Cc1ccco1)S(=O)(=O)c1ccc(-n2cnnn2)c(OC)c1 | 8 | 5 | 1 | -1 | 0 | 5
CCOC(=O)c1ccc(NC(=O)CSc2nnnn2CCCO)cc1 | 5 | -2 | 10 | -1 | 19 | 1
COc1cc(S(=O)(=O)NCCc2ccc3c(c2)OCO3)ccc1-n1cnnn1 | -4 | 11 | -3 | 5 | -17 | 3
